The list is not random: actives were taken first. Their share in the collection is about 1.3%.
KCNH2 3.1 block: qHTS for Inhibitors of KCHN2 3.1: Mutant qHTS | Potassium voltage-gated channel subfamily H member 2, brain isoform KCNH2 3.1 (human) | U2OS KCNH2 3.1, thallium flux FluxOr; stronger effect = lower value | activity change, % (tested at about 1.8 µM) | 340,000 tested, 0.95% active | AID 720553, 2013;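 active = maximum activity change below -70%; inconclusive = maximum activity change from -70% to -50%; inactive = maximum activity change above -50%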;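 note: thallium influx rate constant from kinetic fluorescence after stimulation buffer; % is set by controls: 0 for no effect and ±100 for the full control effect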
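Measured as rate of thallium-driven FluxOr signal in transduced U2OS cells carrying the 3.1 channel, read kinetically for 2 min upon stimulation; values are rate constants scaled to DMSO control wells.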
hERG WT inh: qHTS for Inhibitors of KCHN2 3.1: Wildtype qHTS; AID 720551, 2013; activity change, % at 1.84 µM; U2OS, BacMam KCNH2, thallium flux FluxOr; stronger effect = lower value; Voltage-gated inwardly rectifying potassium channel KCNH2 (Homo sapiens), Q12809; 340,000 tested, 0.37% active;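 active = maximum activity change below -70%; inconclusive = maximum activity change between -70% and -50%; inactive = maximum activity change above -50%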; note: % is set by controls: 0 for no effect and ±100 for the full control effect
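U2OS cells transduced with wild-type KCNH2 virus are loaded with FluxOr dye for 45 min, and thallium flux is measured in kinetic reads before and after stimulation buffer. Rate constants are normalized to DMSO controls.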
TRPV1 PAM: HTS Assay for Compounds that Act as Potentiators of the Vanilloid Receptor 1; potentiation, % at 8.33 µM; 320,000 tested, 0.02% active; Transient receptor potential cation channel subfamily V member 1 (Homo sapiens), Q8NER1; TRPV1-expressing cells, Fluo-8 calcium influx, capsaicin EC20 potentiation; in the data active = potentiation above about 80%; inconclusive = between about 30% and that limit; note: 0% is about no effect
Target sequence (Q8NER1 whole entry, looked up): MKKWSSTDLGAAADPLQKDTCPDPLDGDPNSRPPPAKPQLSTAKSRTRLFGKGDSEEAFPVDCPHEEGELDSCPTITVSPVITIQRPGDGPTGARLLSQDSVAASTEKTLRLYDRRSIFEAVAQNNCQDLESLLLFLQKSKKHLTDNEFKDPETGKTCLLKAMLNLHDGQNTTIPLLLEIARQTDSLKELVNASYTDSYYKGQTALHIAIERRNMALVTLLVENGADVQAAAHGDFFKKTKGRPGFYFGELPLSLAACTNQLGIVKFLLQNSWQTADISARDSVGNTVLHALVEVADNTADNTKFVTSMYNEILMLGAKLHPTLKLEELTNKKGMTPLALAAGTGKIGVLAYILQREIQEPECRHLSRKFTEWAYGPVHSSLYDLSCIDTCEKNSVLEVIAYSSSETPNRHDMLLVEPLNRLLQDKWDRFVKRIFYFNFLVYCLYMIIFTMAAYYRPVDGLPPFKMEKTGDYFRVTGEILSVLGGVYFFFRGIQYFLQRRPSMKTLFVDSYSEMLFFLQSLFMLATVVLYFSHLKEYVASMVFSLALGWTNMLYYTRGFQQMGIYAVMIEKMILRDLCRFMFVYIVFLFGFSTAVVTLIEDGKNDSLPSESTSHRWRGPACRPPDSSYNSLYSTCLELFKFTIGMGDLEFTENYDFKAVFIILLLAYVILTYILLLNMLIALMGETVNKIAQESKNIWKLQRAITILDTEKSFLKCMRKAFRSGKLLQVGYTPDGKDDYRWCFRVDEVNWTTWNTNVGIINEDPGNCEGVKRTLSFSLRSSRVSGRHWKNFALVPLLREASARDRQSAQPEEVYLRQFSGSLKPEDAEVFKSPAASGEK
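Cells expressing TRPV1 were dye-loaded with Fluo-8 and read kinetically: 10 s baseline, 3 min after compound (agonist portion), then 2 min after EC20 capsaicin (allosteric enhancer portion). Calcium-bound dye fluorescence at 480/520 nm.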
TRPV1 agonist: HTS Assay for Compounds that Act as Agonists of the Vanilloid Receptor 1. Transient receptor potential cation channel subfamily V member 1 (Homo sapiens), Q8NER1. AID 540275, 2011. TRPV1-expressing cells, Fluo-8 calcium influx, agonist mode. 320,000 tested, 0.19% active. activation, % at 8.33 µM; in the data active = activation above about 80%; inconclusive = between about 30% and that limit; note: 0% is about no effect
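TRPV1-expressing cells were cultured overnight at 35.5C and loaded with Fluo-8 calcium dye for 40 to 90 min at room temperature. After a 10 s baseline, compound was added and calcium influx was read kinetically for 3 min (ex 480/em 520 nm).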
Active calls of the source: *.

What do the screens show for `O=C(CN1CCN(S(=O)(=O)c2ccc(Br)s2)CC1)NC1CCCCC1`?
KCNH2 3.1 block: -3; hERG WT inh: 0

Results for Cc1ccc(NC(=O)/C(=C/c2cccc([N+](=O)[O-])c2)NC(=O)C2CCCCC2)cc1 ?
KCNH2 3.1 block: -79*; hERG WT inh: 19; TRPV1 PAM: -6; TRPV1 agonist: 3

Results for Cn1c2c(c3ccccc31)CCN(CCCCN1CCN(c3ccccc3)CC1)C2=O ?
KCNH2 3.1 block: -109*; hERG WT inh: -78*

How did CC(O)CC(=O)O (stereo unspecified) do in these assays?
KCNH2 3.1 block: 4; hERG WT inh: 3; TRPV1 PAM: -7; TRPV1 agonist: 2

How did O=C(Nc1ccccc1)/C(=C/c1ccc(F)cc1)NC(=O)c1ccco1 do in these assays?
KCNH2 3.1 block: -114*; hERG WT inh: 2; TRPV1 PAM: -5; TRPV1 agonist: 7

How did COc1cc(NC(=O)NCCN2CCN(c3ccc(Cl)cc3)CC2)ccc1C do in these assays?
KCNH2 3.1 block: -82*; hERG WT inh: -38; TRPV1 PAM: -8; TRPV1 agonist: 14

Results for O=C(Nc1ccccc1)N1CCN(c2ccccc2)CC1 ?
KCNH2 3.1 block: -7; hERG WT inh: 3

How did CC(C)(C)NC(=O)CN(C(=O)CCC(=O)Nc1nccs1)c1ccc(F)c(Cl)c1 do in these assays?
KCNH2 3.1 block: -11; hERG WT inh: -34; TRPV1 PAM: 3; TRPV1 agonist: 3

Results for Cc1ccc(OCCNC(=O)c2ccc3ccccc3n2)cc1 ?
KCNH2 3.1 block: -42; hERG WT inh: 1; TRPV1 PAM: -2; TRPV1 agonist: 22

What do the screens show for `OC(COC(c1ccccc1)c1ccccc1)CN1CCc2ccccc2C1` (stereo unspecified)?
KCNH2 3.1 block: inconclusive; hERG WT inh: inconclusive; TRPV1 PAM: 8; TRPV1 agonist: 0

How did C[C@@H]1CN([C@H](C)CO)C(=O)CCCn2nncc2CO[C@H]1CN(C)C(=O)c1cc(-c2ccccc2)on1 do in these assays?
KCNH2 3.1 block: -97*; hERG WT inh: -3

Results for CCOc1ccc2nc(NC(=O)c3cccc(-c4cc5ccccc5oc4=O)c3)sc2c1 ?
KCNH2 3.1 block: -10; hERG WT inh: 14; TRPV1 PAM: 2; TRPV1 agonist: 0

What do the screens show for `CCOc1ccc(N(CC(=O)NC2CCCCC2)C(=O)CCC(=O)Nc2nccs2)cc1`?
KCNH2 3.1 block: -91*; hERG WT inh: 5; TRPV1 PAM: 3; TRPV1 agonist: 0

What do the screens show for `O=C(Nc1ccn(-c2ccccc2)n1)c1ccc(S(=O)(=O)N2CCCCCC2)cc1`?
KCNH2 3.1 block: -84*; hERG WT inh: -29; TRPV1 PAM: -21; TRPV1 agonist: -2

Results for O=C(NCCc1ccncc1)Nc1ccc(Cl)c(Cl)c1 ?
KCNH2 3.1 block: -82*; hERG WT inh: -13; TRPV1 PAM: -12; TRPV1 agonist: 27

What do the screens show for `OC(COC(c1ccc(Cl)cc1)c1ccc(Cl)cc1)CN1CCc2ccccc2C1` (stereo unspecified)?
hERG WT inh: -71*; TRPV1 PAM: -5; TRPV1 agonist: 1

Results for Cn1ncc(Cl)c1C(=O)NNC(=O)Nc1cccc2ccccc12 ?
KCNH2 3.1 block: 1; hERG WT inh: -1; TRPV1 PAM: 1; TRPV1 agonist: -1

How did CCOC(=O)n1cc(-c2cnc(CNC(=O)C(C)(c3ccccc3)c3ccccc3)o2)c2ccccc21 do in these assays?
KCNH2 3.1 block: -73*; hERG WT inh: -40; TRPV1 PAM: 12; TRPV1 agonist: -1

Results for COc1ccc(CNCC(O)(c2ccccc2)c2ccc(Cl)cc2)cc1 (stereo unspecified) ?
KCNH2 3.1 block: -72*; hERG WT inh: -22; TRPV1 PAM: -15; TRPV1 agonist: 9

How did O=c1ccc(S(=O)(=O)N2CCCC2)cn1Cc1ccc(F)cc1 do in these assays?
KCNH2 3.1 block: 4; hERG WT inh: -1; TRPV1 PAM: 17; TRPV1 agonist: -1

What do the screens show for `COc1cccc(/C=C2\Sc3ccc(C(=O)NCc4cccnc4)cc3N(C)C2=O)c1`?
KCNH2 3.1 block: 6; hERG WT inh: 9; TRPV1 PAM: -2; TRPV1 agonist: inconclusive

What do the screens show for `CC(C)C[C@@H](CN(N=O)[C@@H](Cc1ccccc1)CN(C)N=O)N(CCc1ccccc1)N=O`?
TRPV1 PAM: 8; TRPV1 agonist: 15

How did O=C(COC(=O)Cn1[nH]c(=O)c2ccccc2c1=O)NNC(=O)c1ccc(Br)cc1 do in these assays?
KCNH2 3.1 block: 12; hERG WT inh: -2; TRPV1 PAM: 2; TRPV1 agonist: -1

How did FC(F)(F)c1cc(C(F)(F)F)c2ccc(N3CCN(c4ccc(Cl)cc4)CC3)nc2n1 do in these assays?
KCNH2 3.1 block: -90*; hERG WT inh: 1; TRPV1 PAM: 10; TRPV1 agonist: 1

How did Cc1ccc(C)c(C(=O)COC(=O)c2cc(S(=O)(=O)N3CCOCC3)ccc2F)c1 do in these assays?
KCNH2 3.1 block: 2; hERG WT inh: -77*

What do the screens show for `Cc1ccc(NC(=O)c2ncn(CCCN(CCCn3cnc(C(=O)Nc4ccc(C)c(C)c4)n3)Cc3ccc4[nH]ccc4c3)n2)cc1C`?
KCNH2 3.1 block: -77*; hERG WT inh: -91*

Results for O=C(Nc1cccc(-c2csc(Nc3cccc(C(F)(F)F)c3)n2)c1)c1ccccc1 ?
KCNH2 3.1 block: -8; hERG WT inh: -6; TRPV1 PAM: -4; TRPV1 agonist: -1

How did Cc1ccc(-n2c(SCC(=O)Nc3ccc4cn[nH]c4c3)nnc2-c2ccco2)cc1 do in these assays?
KCNH2 3.1 block: -112*; hERG WT inh: -10; TRPV1 PAM: -1; TRPV1 agonist: 9

How did Cc1cccc(-c2ccc3c(c2)C2CC3CCN2Cc2ccc3c(c2)OCO3)c1 (stereo unspecified) do in these assays?
KCNH2 3.1 block: -76*; hERG WT inh: -13

What do the screens show for `CC(=O)c1ccc(C(=O)N2CCC(n3nccc3NC(=O)C3CC3)CC2)cc1`?
KCNH2 3.1 block: 0; hERG WT inh: -6; TRPV1 PAM: -6; TRPV1 agonist: 0

How did CCOc1ccc(C(=O)Nc2cc(-c3nc4ccccc4[nH]3)ccc2Cl)cc1[N+](=O)[O-] do in these assays?
KCNH2 3.1 block: -70*; hERG WT inh: -27; TRPV1 PAM: 2; TRPV1 agonist: 1

How did CC1(C)Cc2c(C#N)c(SCCOc3ccccc3)nc(N3CCOCC3)c2CO1 do in these assays?
KCNH2 3.1 block: -85*; hERG WT inh: -2; TRPV1 PAM: -2; TRPV1 agonist: -1

How did O=C(CSc1nnc(-c2ccccn2)n1-c1ccc(Cl)cc1)Nc1ccc2c(c1)OCO2 do in these assays?
KCNH2 3.1 block: -73*; hERG WT inh: 10; TRPV1 PAM: 6; TRPV1 agonist: 2

Assay outcomes as filed in PubChem.
